In PubChem BioAssay AID743330 (NMMLSC, 2014):
Activity calls are given as the source filed them. How the calls were made is not given here.

Test system: Rab7
Assay: GTPase panel EC50 shift with labeled GTP level, profiling panel, mechanism study, biochemical, four GTPases, bead flow cytometry (AID 743330)
Conditions: bead-based flow cytometry, fluorescent GTP binding to GTPases

Row | SMILES | EC50
1 | CCC1(C)Cc2c(sc(NC(=S)NC(=O)c3ccccc3)c2C(=O)O)CO1 (configuration not stated) | 7 nM (active)
2 | CC1(C)Cc2c(sc(NC(=S)NC(=O)c3ccc(F)cc3)c2C(=O)O)CO1 | 33 nM (active)
